Measurements as given in the supplement of paper PMC6089552.
Among all 3,200 compounds or so, about 300 (9.4%) showed activity. The list comes from a sample in which actives are over-represented; it also holds similar structures and randomly drawn compounds. Values without a mark were called inactive.

System: A673/TR/shEF
Test: cell viability (LOESS-normalised, relative to median of negative controls) (log2 ratio); higher = more viable cells (less compound effect), active = hit call of the paper (over 3 MAD below the median)
Conditions: treatment time: 72 h
How it was run: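 A673/TR/shEF Ewing sarcoma cells (1,500 per well, 384-well plates) were grown with or without doxycycline to induce EWS-FLI1 shRNA knockdown, starting 24 h before compounds. Library compounds at two or more concentrations, with DMSO controls, were added for three days. Cell viability was read by CellTiter-Glo luminescence on an Envision reader, then LOESS-corrected per plate, divided by the median of negative controls and log2-transformed. Hits were wells at least three median absolute deviations from the median of all screened wells.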

[1] = 0.25 µM, library screen: screen1, EWS-FLI1 expression: high (no doxycycline)
[2] = 0.25 µM, library screen: screen1, EWS-FLI1 expression: low (doxycycline-induced shRNA knockdown)
[3] = 2.5 µM, library screen: screen1, EWS-FLI1 expression: high (no doxycycline)
[4] = 2.5 µM, library screen: screen1, EWS-FLI1 expression: low (doxycycline-induced shRNA knockdown)
[5] = 0.25 µM, library screen: screen2, EWS-FLI1 expression: high (no doxycycline)
[6] = 0.25 µM, library screen: screen2, EWS-FLI1 expression: low (doxycycline-induced shRNA knockdown)
[7] = 2.5 µM, library screen: screen2, EWS-FLI1 expression: high (no doxycycline)
[8] = 2.5 µM, library screen: screen2, EWS-FLI1 expression: low (doxycycline-induced shRNA knockdown)

CCNc1nc(Cl)nc(NC(C)C)n1
cell viability (log2) [1]: 0.143
cell viability (log2) [2]: 0.0518
cell viability (log2) [3]: 0.132
cell viability (log2) [4]: 0.0856

CCC1(C2=NCCN2)Cc2ccccc2O1 (stereo unspecified)
cell viability (log2) [5]: 0.203
cell viability (log2) [6]: 0.0265
cell viability (log2) [7]: 0.184
cell viability (log2) [8]: 0.0979

CC[C@@]1([C@H]2O[C@H]([C@H]3O[C@@](O)(CO)[C@H](C)C[C@@H]3C)C[C@H]2C)CC[C@H]([C@@]2(C)CC[C@]3(C[C@H](O)[C@@H](C)[C@@H]([C@H](C)[C@H](OC)[C@@H](C)C(=O)O)O3)O2)O1
cell viability (log2) [1]: -0.0386
cell viability (log2) [2]: 0.12
cell viability (log2) [3]: -0.325 (active)
cell viability (log2) [4]: 0.0352

CO[C@@H]1C[C@@H](C[C@H]2CC[C@H](C)[C@H]([C@@H](C)C(=O)O)O2)O[C@]2(O[C@](C)([C@H]3CC[C@@](C)([C@@H]4O[C@@H]([C@H]5O[C@@](O)(CO)[C@H](C)C[C@@H]5C)C[C@@H]4C)O3)C[C@H]2C)[C@@H]1C
cell viability (log2) [1]: 0.0701
cell viability (log2) [2]: 0.147
cell viability (log2) [3]: -0.685 (active)
cell viability (log2) [4]: -0.0408

CN1CCc2cc(O)cc3c2C1Cc1ccc(O)c(O)c1-3 (stereo unspecified)
cell viability (log2) [5]: 0.248
cell viability (log2) [6]: 0.14
cell viability (log2) [7]: 0.197
cell viability (log2) [8]: 0.135

Nc1ccc2c(n1)[nH]c1ccccc12
cell viability (log2) [5]: 0.156
cell viability (log2) [6]: 0.0674
cell viability (log2) [7]: 0.0702
cell viability (log2) [8]: 0.0934

Nc1ccc(CCN2CCN(c3cccc(C(F)(F)F)c3)CC2)cc1
cell viability (log2) [5]: 0.0196
cell viability (log2) [6]: 0.0537
cell viability (log2) [7]: 0.131
cell viability (log2) [8]: 0.044

C[C@@H]1C[C@H]2CC(=O)[C@H]3CCCN4CCC[C@H]2[C@]34C1
cell viability (log2) [1]: 0.103
cell viability (log2) [2]: 0.0455
cell viability (log2) [3]: 0.108
cell viability (log2) [4]: 0.0845

O=P1(N(CCCl)CCCl)NCCCO1 (stereo unspecified)
cell viability (log2) (0.025 µM, library screen: screen2, EWS-FLI1 expression: high (no doxycycline)): 0.105
cell viability (log2) (0.025 µM, library screen: screen2, EWS-FLI1 expression: low (doxycycline-induced shRNA knockdown)): 0.0824
cell viability (log2) (0.103 µM, library screen: screen3, EWS-FLI1 expression: high (no doxycycline)): 0.146
cell viability (log2) (0.103 µM, library screen: screen3, EWS-FLI1 expression: low (doxycycline-induced shRNA knockdown)): 0.0804
cell viability (log2) [1]: 0.11
cell viability (log2) [2]: 0.163
cell viability (log2) [5]: 0.137
cell viability (log2) [6]: 0.0863
cell viability (log2) (0.308 µM, library screen: screen3, EWS-FLI1 expression: high (no doxycycline)): 0.0638
cell viability (log2) (0.308 µM, library screen: screen3, EWS-FLI1 expression: low (doxycycline-induced shRNA knockdown)): 0.0134
cell viability (log2) (0.926 µM, library screen: screen3, EWS-FLI1 expression: high (no doxycycline)): 0.0846
cell viability (log2) (0.926 µM, library screen: screen3, EWS-FLI1 expression: low (doxycycline-induced shRNA knockdown)): 0.061
cell viability (log2) [3]: 0.228
cell viability (log2) [4]: 0.17
cell viability (log2) [7]: 0.122
cell viability (log2) [8]: 0.0525
cell viability (log2) (2.8 µM, library screen: screen3, EWS-FLI1 expression: high (no doxycycline)): 0.114
cell viability (log2) (2.8 µM, library screen: screen3, EWS-FLI1 expression: low (doxycycline-induced shRNA knockdown)): 0.0823
cell viability (log2) (8.3 µM, library screen: screen3, EWS-FLI1 expression: high (no doxycycline)): 0.0653
cell viability (log2) (8.3 µM, library screen: screen3, EWS-FLI1 expression: low (doxycycline-induced shRNA knockdown)): 0.1
cell viability (log2) (25 µM, library screen: screen2, EWS-FLI1 expression: high (no doxycycline)): 0.0276
cell viability (log2) (25 µM, library screen: screen2, EWS-FLI1 expression: low (doxycycline-induced shRNA knockdown)): 0.165
cell viability (log2) (25 µM, library screen: screen3, EWS-FLI1 expression: high (no doxycycline)): 0.071
cell viability (log2) (25 µM, library screen: screen3, EWS-FLI1 expression: low (doxycycline-induced shRNA knockdown)): 0.141

Cc1c(N)nc([C@H](CC(N)=O)NC[C@H](N)C(N)=O)nc1C(=O)N[C@H](C(=O)N[C@H](C)[C@@H](O)[C@H](C)C(=O)N[C@H](C(=O)NCCc1nc(-c2nc(C(=O)NCCC[S+](C)C)cs2)cs1)[C@@H](C)O)[C@@H](OC1OC(CO)C(O)C(O)C1OC1OC(CO)C(O)C(OC(N)=O)C1O)c1cnc[nH]1 (stereo partly specified)
cell viability (log2) [1]: 0.091
cell viability (log2) [2]: 0.105
cell viability (log2) [3]: 0.125
cell viability (log2) [4]: 0.052

C[C@]12CCC3C(CC[C@H]4C[C@H](O)CC[C@]34C)C1CC[C@@H]2O (stereo partly specified)
cell viability (log2) [1]: 0.158
cell viability (log2) [2]: 0.216
cell viability (log2) [3]: 0.201
cell viability (log2) [4]: 0.106

C[C@]12CC[C@H](O)C[C@H]1CC[C@@H]1[C@@H]2[C@H](O)C[C@]2(C)[C@@H](C3=CC(=O)OC3)CC[C@]12O
cell viability (log2) [1]: 0.0899
cell viability (log2) [2]: -0.0779
cell viability (log2) [3]: -0.259 (active)
cell viability (log2) [4]: -0.409 (active)

C[C@]12CC[C@@H](O)C[C@@H]1CC[C@@H]1[C@@H]2CC[C@]2(C)C(=O)CC[C@@H]12
cell viability (log2) [1]: -0.00242
cell viability (log2) [2]: -0.00815
cell viability (log2) [5]: 0.137
cell viability (log2) [6]: 0.0672
cell viability (log2) [3]: 0.0414
cell viability (log2) [4]: 0.0708
cell viability (log2) [7]: 0.202
cell viability (log2) [8]: 0.0943

C[C@]12CC[C@H](O)C[C@H]1CC[C@@H]1[C@@H]2C[C@@H](O)[C@]2(C)[C@@H](C3=CC(=O)OC3)CC[C@]12O
cell viability (log2) [1]: 0.0425
cell viability (log2) [2]: -0.036
cell viability (log2) [3]: -0.488 (active)
cell viability (log2) [4]: -0.691 (active)

C[C@]12CC[C@H](O)C[C@@H]1CC[C@@H]1[C@@H]2CC[C@]2(C)[C@@H](O)CC[C@@H]12
cell viability (log2) [1]: 0.128
cell viability (log2) [2]: 0.00375
cell viability (log2) [3]: 0.117
cell viability (log2) [4]: 0.154

C[C@]12CC[C@H](O)C[C@@H]1CC[C@@H]1[C@@H]2CC[C@]2(C)C(=O)CC[C@@H]12
cell viability (log2) [1]: 0.113
cell viability (log2) [2]: 0.0515
cell viability (log2) [3]: 0.101
cell viability (log2) [4]: 0.0566

CN1C2C[C@H](OC(=O)[C@H](CO)c3ccccc3)CC1[C@@H](O)C2 (stereo partly specified)
cell viability (log2) [1]: 0.0376
cell viability (log2) [2]: 0.0137
cell viability (log2) [3]: 0.116
cell viability (log2) [4]: 0.0715

C=C1C2CC[C@@]3(C)[C@H](c4ccoc4)OC(=O)C[C@]13O[C@H]1CC(=O)C(C)(C)[C@H](C(OC(C)=O)C(=O)OC)[C@@]21C (stereo partly specified)
cell viability (log2) [1]: 0.0428
cell viability (log2) [2]: 0.0583
cell viability (log2) [3]: 0.106
cell viability (log2) [4]: 0.119
